Tested on in one experiment: not listed separately
The experiment is described as follows: small-molecule microarray binders of probe aLefty2, primary screen, biochemical, biotinylated probe, 635/667 nm fluorescence (AID 1094).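 Also: score merges spot fluorescence near 667 nm with spot signal-to-noise ratio.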 To be noted: higher = more signal.
`OB1C=CCC(CCc2ccccc2)O1` (stereo not given) returned a composite z-score of -0.192.

The compound `CCCCCCc1nc(-c2ccc(-c3ccc(Cl)c(Cl)c3)o2)c(C)c2c1[Si](C(C)C)(C(C)C)OC2` showed a composite z-score of -0.259.

Turning to `O=C1NC(=O)C2C1C=CC(C(O)C=Cc1ccc([N+](=O)[O-])cc1)N2Nc1ccc(Cl)cc1Cl` (stereo not given), the composite z-score amounted to 0.729.

Take `Cc1ccc(S(=O)(=O)N2C[C@@H](C(=O)O)[C@H](Sc3ccccc3)C[C@H]2c2ccccc2)cc1`: the composite z-score stood at 0.237.

`COC(=O)[C@@]1(Cc2ccccc2)[C@H]2c3cc(C(=O)N(C)C)n(CCc4c[nH]c5ccc(O)cc45)c3C[C@H]2CN1C(=O)c1ccccc1` showed a composite z-score of 0.583.

`C=CC[C@]1(C(N)=O)COC(c2ccc(OCCCO)cc2)=N1` had a composite z-score of 0.301.

On to `O=C(CS)NCCCCCNC(=O)[C@@H]1C[C@@H]2C(=O)NCC(=O)N2[C@@H]1c1ccc(O)cc1`, for which the composite z-score was -0.124.

In turn, `COc1cc(OC)c(C(O)C2C=CC3C(=O)NC(=O)C3N2Nc2ccccn2)cc1Br` (stereo not given) had a composite z-score of 0.0917.

In the case of `NC(=O)[C@@]1(Cc2ccccc2)N=C(c2ccc(OCCCO)cc2)O[C@H]1c1ccccc1`, the composite z-score came out at 0.0694.

The compound `C=CCN1C(=O)[C@]2(O[C@H](CCO)[C@@H]([Si](C)(C)c3ccc(OC)cc3)[C@@H]2C)c2cc(N(C=O)c3ccccc3)ccc21` had a composite z-score of -0.121.

With `O=C(CS)NCCCCCNC(=O)[C@H]1C[C@H]2C(=O)NCC(=O)N2[C@H]1c1cccc(OCCO)c1`, the composite z-score was -0.0778.

`CC(c1ccccc1)C(O)C1C=CC2C(=O)N(C)C(=O)C2N1NC(=O)OC(C)(C)C` (stereo not given) gave a composite z-score of 0.12.

The compound `CO[C@H]1O[C@H](CO)[C@@H](OC(=O)Nc2ccccc2)[C@@H]2OC(=O)[C@@H](Cc3ccc4ccccc4c3)C/C=C/C[C@H](Cc3ccc4ccccc4c3)C(=O)O[C@@H]12` returned a composite z-score of -0.0403.

Regarding `CCCC[C@@H]1C[C@H]1[C@@H](NC(=O)c1cccnc1)c1ccc(Cl)cc1`, the composite z-score was -0.165.

In turn, `[N-]=[N+]=NCc1ccccc1[C@@H]1OC(c2ccc(OCCCO)cc2)=N[C@]1(CCS(=O)(=O)c1ccccc1)C(N)=O` returned a composite z-score of 0.308.

For `COc1ccc(CCNC(=O)[C@@]2(c3ccc([N+](=O)[O-])cc3)CC(=O)N(CC34CC5CC(CC(C5)C3)C4)[C@@H]2c2ccc(CO)cc2I)cc1`, the composite z-score is -0.387.

With `COC(=O)[C@H](Cc1ccccc1)N[C@H](/C=C/C1CC1)[C@@H](O)Cc1ccccc1`, the composite z-score is -0.279.

Compound `COc1ccc(C(O)C2C=CC3C(=O)N(C)C(=O)C3N2N(c2ccccc2)c2ccccc2)c2ccccc12` (stereo not given) registered a composite z-score of 0.242.

In the case of `CC(C)(C)OC(=O)CC[C@]1(C(N)=O)N=C(c2ccc(OCCCO)cc2)O[C@H]1c1ccccc1`, the composite z-score amounted to 0.423.

As to `COC(=O)[C@@]1(Cc2ccccc2)[C@H]2c3cc(C(=O)N(C)C)n(Cc4ccc(OC)c(OC)c4)c3C[C@H]2CN1C(=O)c1ccccc1`, the composite z-score is 0.728.

In turn, `COCC(=C=CC[C@H](O)c1ccccc1OCCO)CCO` showed a composite z-score of 0.0041.

`[N-]=[N+]=NCc1ccccc1[C@@H]1OC(c2ccc(OCCCO)cc2)=N[C@]1(CCS(=O)(=O)c1ccccc1)C(=O)N1CCCCC1` returned a composite z-score of 0.0563.

As for `C=C(C)[C@@H]1CC=C(C(O)C2C=CC3C(=O)NC(=O)C3N2Nc2ccc(Cl)cc2Cl)CC1` (stereo not given in full), the composite z-score stood at 0.325.

Consider `O=C(O)[C@H]1C[C@H]2C(=O)N3CCC[C@H]3C(=O)N2[C@H]1c1ccc(O)cc1`, for which the composite z-score came to 0.0212.

On to `[N-]=[N+]=Nc1ccccc1C[C@]1(C(=O)NCC(O)CO)N=C(c2ccc(OCCCO)cc2)O[C@H]1c1ccccc1` (stereo not given in full), for which the composite z-score came out at 0.322.

The compound `CC(C)OC(=O)C=C1C[C@@H](c2cccc(Cl)c2)O[C@@H](c2cccc(Cl)c2)O1` returned a composite z-score of -0.0009.

`COC(=O)[C@@]1(Cc2ccc(F)cc2)[C@H]2c3cc(C(=O)N(C)C)n(Cc4cc(C)n(C)n4)c3C[C@H]2CN1C(=O)c1ccccc1` showed a composite z-score of 0.629.

The compound `[N-]=[N+]=NCc1ccccc1C[C@@]1(C(=O)NCC(O)CO)N=C(c2ccc(OCCCO)cc2)O[C@@H]1c1ccccc1` (stereo not given in full) yielded a composite z-score of 0.202.

For `COC(=O)[C@@]1(Cc2ccc(OC)cc2)[C@H]2c3cc(C(=O)N4CCCC4)n(CCc4ccc(O)c(O)c4)c3C[C@H]2CN1C(=O)c1ccccc1`, the composite z-score was 0.491.

Regarding `CC(c1ccccc1)C(O)C1C=CC2C(=O)N(c3ccccc3)C(=O)C2N1Nc1ccccc1` (stereo not given), the composite z-score is 0.0008.

Turning to `O=C1OCCC/C=C\[C@H]2OC34C=CCN(c5ccc6ccccc6c5)C(=O)[C@H]3N(CCCCCO)C(=O)[C@@H]4C12` (stereo not given in full), the composite z-score is -0.156.

The compound `C#CCN1[C@@H](Cc2ccc(O)cc2)C(=O)O[C@H](Cc2ccccc2)[C@@H]1/C=C/C1CC1` yielded a composite z-score of -0.144.

For the compound `COCCCNC(=O)[C@@H]1c2ccccc2C(=O)N(Cc2ccccc2)[C@H]1c1ccc(CO)cc1`, the composite z-score was determined as 0.384.

`COc1cc2c(cc1O)C(c1cccs1)N(Cc1ccc([N+](=O)[O-])o1)CC2` (stereo not given) gave a composite z-score of 0.156.

The compound `C=C(CCCC)/C(=C/C[C@@H](OC(C)=O)c1ccccc1OCCO)c1cc(C(=O)OC)ccc1OC` showed a composite z-score of -0.12.

The subject of a further experiment is Noggin (protein binding on small-molecule microarray). As to the kind of experiment: Noggin binders on small-molecule microarray, primary screen, biochemical, 635/667 nm fluorescence (AID 1095).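 Also: score merges 667 nm feature fluorescence with signal to noise over triplicate slides.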 Particulars: 635 nm fluorescence, higher = more signal.
Compound `OB1C=CCC(CCc2ccccc2)O1` (stereo not given) registered a composite z-score of -0.0988.

Take `CCCCCCc1nc(-c2ccc(-c3ccc(Cl)c(Cl)c3)o2)c(C)c2c1[Si](C(C)C)(C(C)C)OC2`: the composite z-score was -0.123.

`O=C1NC(=O)C2C1C=CC(C(O)C=Cc1ccc([N+](=O)[O-])cc1)N2Nc1ccc(Cl)cc1Cl` (stereo not given) displayed a composite z-score of -0.518.

The compound `Cc1ccc(S(=O)(=O)N2C[C@@H](C(=O)O)[C@H](Sc3ccccc3)C[C@H]2c2ccccc2)cc1` had a composite z-score of 0.228.

The compound `COC(=O)[C@@]1(Cc2ccccc2)[C@H]2c3cc(C(=O)N(C)C)n(CCc4c[nH]c5ccc(O)cc45)c3C[C@H]2CN1C(=O)c1ccccc1` displayed a composite z-score of 0.626.

In turn, `C=CC[C@]1(C(N)=O)COC(c2ccc(OCCCO)cc2)=N1` displayed a composite z-score of 0.27.

As to `O=C(CS)NCCCCCNC(=O)[C@@H]1C[C@@H]2C(=O)NCC(=O)N2[C@@H]1c1ccc(O)cc1`, the composite z-score was 0.362.

`COc1cc(OC)c(C(O)C2C=CC3C(=O)NC(=O)C3N2Nc2ccccn2)cc1Br` (stereo not given): the composite z-score came to 0.458.

Take `NC(=O)[C@@]1(Cc2ccccc2)N=C(c2ccc(OCCCO)cc2)O[C@H]1c1ccccc1`: the composite z-score was 0.0537.

Consider `C=CCN1C(=O)[C@]2(O[C@H](CCO)[C@@H]([Si](C)(C)c3ccc(OC)cc3)[C@@H]2C)c2cc(N(C=O)c3ccccc3)ccc21`, for which the composite z-score was -0.0888.

As to `O=C(CS)NCCCCCNC(=O)[C@H]1C[C@H]2C(=O)NCC(=O)N2[C@H]1c1cccc(OCCO)c1`, the composite z-score amounted to 0.262.

`CC(c1ccccc1)C(O)C1C=CC2C(=O)N(C)C(=O)C2N1NC(=O)OC(C)(C)C` (stereo not given) had a composite z-score of 0.01.

In turn, `CO[C@H]1O[C@H](CO)[C@@H](OC(=O)Nc2ccccc2)[C@@H]2OC(=O)[C@@H](Cc3ccc4ccccc4c3)C/C=C/C[C@H](Cc3ccc4ccccc4c3)C(=O)O[C@@H]12` gave a composite z-score of 0.369.

For `CCCC[C@@H]1C[C@H]1[C@@H](NC(=O)c1cccnc1)c1ccc(Cl)cc1`, the composite z-score is -2.93.

The compound `[N-]=[N+]=NCc1ccccc1[C@@H]1OC(c2ccc(OCCCO)cc2)=N[C@]1(CCS(=O)(=O)c1ccccc1)C(N)=O` showed a composite z-score of 0.888.

Regarding `COc1ccc(CCNC(=O)[C@@]2(c3ccc([N+](=O)[O-])cc3)CC(=O)N(CC34CC5CC(CC(C5)C3)C4)[C@@H]2c2ccc(CO)cc2I)cc1`, the composite z-score is 1.52.

With `COC(=O)[C@H](Cc1ccccc1)N[C@H](/C=C/C1CC1)[C@@H](O)Cc1ccccc1`, the composite z-score was determined as 0.195.

In turn, `COc1ccc(C(O)C2C=CC3C(=O)N(C)C(=O)C3N2N(c2ccccc2)c2ccccc2)c2ccccc12` (stereo not given) registered a composite z-score of 0.575.

Turning to `CC(C)(C)OC(=O)CC[C@]1(C(N)=O)N=C(c2ccc(OCCCO)cc2)O[C@H]1c1ccccc1`, the composite z-score turned out to be 0.115.

For `COC(=O)[C@@]1(Cc2ccccc2)[C@H]2c3cc(C(=O)N(C)C)n(Cc4ccc(OC)c(OC)c4)c3C[C@H]2CN1C(=O)c1ccccc1`, the composite z-score was found to be 0.0998.

On to `COCC(=C=CC[C@H](O)c1ccccc1OCCO)CCO`, for which the composite z-score stood at 0.698.

The compound `[N-]=[N+]=NCc1ccccc1[C@@H]1OC(c2ccc(OCCCO)cc2)=N[C@]1(CCS(=O)(=O)c1ccccc1)C(=O)N1CCCCC1` showed a composite z-score of 0.36.

For the compound `C=C(C)[C@@H]1CC=C(C(O)C2C=CC3C(=O)NC(=O)C3N2Nc2ccc(Cl)cc2Cl)CC1` (stereo not given in full), the composite z-score is -0.821.

`O=C(O)[C@H]1C[C@H]2C(=O)N3CCC[C@H]3C(=O)N2[C@H]1c1ccc(O)cc1` displayed a composite z-score of -0.571.

Compound `[N-]=[N+]=Nc1ccccc1C[C@]1(C(=O)NCC(O)CO)N=C(c2ccc(OCCCO)cc2)O[C@H]1c1ccccc1` (stereo not given in full) yielded a composite z-score of -0.5.

For `CC(C)OC(=O)C=C1C[C@@H](c2cccc(Cl)c2)O[C@@H](c2cccc(Cl)c2)O1`, the composite z-score was -0.225.

For the compound `COC(=O)[C@@]1(Cc2ccc(F)cc2)[C@H]2c3cc(C(=O)N(C)C)n(Cc4cc(C)n(C)n4)c3C[C@H]2CN1C(=O)c1ccccc1`, the composite z-score is -0.421.

`[N-]=[N+]=NCc1ccccc1C[C@@]1(C(=O)NCC(O)CO)N=C(c2ccc(OCCCO)cc2)O[C@@H]1c1ccccc1` (stereo not given in full) showed a composite z-score of -0.962.

`COC(=O)[C@@]1(Cc2ccc(OC)cc2)[C@H]2c3cc(C(=O)N4CCCC4)n(CCc4ccc(O)c(O)c4)c3C[C@H]2CN1C(=O)c1ccccc1` yielded a composite z-score of -0.17.

`CC(c1ccccc1)C(O)C1C=CC2C(=O)N(c3ccccc3)C(=O)C2N1Nc1ccccc1` (stereo not given) registered a composite z-score of 0.833.

The compound `O=C1OCCC/C=C\[C@H]2OC34C=CCN(c5ccc6ccccc6c5)C(=O)[C@H]3N(CCCCCO)C(=O)[C@@H]4C12` (stereo not given in full) registered a composite z-score of -0.766.

The compound `C#CCN1[C@@H](Cc2ccc(O)cc2)C(=O)O[C@H](Cc2ccccc2)[C@@H]1/C=C/C1CC1` gave a composite z-score of -0.204.

The compound `COCCCNC(=O)[C@@H]1c2ccccc2C(=O)N(Cc2ccccc2)[C@H]1c1ccc(CO)cc1` returned a composite z-score of 0.525.

Consider `COc1cc2c(cc1O)C(c1cccs1)N(Cc1ccc([N+](=O)[O-])o1)CC2` (stereo not given), for which the composite z-score was -0.419.

The compound `C=C(CCCC)/C(=C/C[C@@H](OC(C)=O)c1ccccc1OCCO)c1cc(C(=O)OC)ccc1OC` had a composite z-score of 0.0643.

For the origin of these results see PubChem BioAssay.
